Assay outcomes (PubChem BioAssay)
CYP2C9 act: human CYP2C9 activators, primary screen, biochemical, luminescence. 96,000 compounds, 1.4% hits. recombinant CYP2C9, luciferin-H conversion; stronger effect = higher value; factor 1 = untreated enzyme, 0 = blocked. Cytochrome P450 2C9 (Homo sapiens), P11712. activation factor at 5 µM. AID 1024, 2008;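 active = activation factor of 2 or more for CYP2C9 at a 5 µM dose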;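 note: 0 = sulfaphenazole-blocked wells and 1 = vehicle-only wells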
CYP2C19 inh: blockers of cytochrome P450 2C19 activity – biochemical, luminescence, ADME assay, primary screen | 96,000 compounds, 21% hits | P33261 | inhibition, % at 5 µM | CYP2C19 Supersomes, luciferin-H EGE luminescence, 30 min;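 active = CYP2C19 inhibition above a set limit at 5 µM in the primary screen, cut at about 50% in these data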;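 note: plate controls were negative control wells for no effect and 2.5 mM tranylcypromine positive control for full effect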
Target sequence (P33261 whole entry, looked up): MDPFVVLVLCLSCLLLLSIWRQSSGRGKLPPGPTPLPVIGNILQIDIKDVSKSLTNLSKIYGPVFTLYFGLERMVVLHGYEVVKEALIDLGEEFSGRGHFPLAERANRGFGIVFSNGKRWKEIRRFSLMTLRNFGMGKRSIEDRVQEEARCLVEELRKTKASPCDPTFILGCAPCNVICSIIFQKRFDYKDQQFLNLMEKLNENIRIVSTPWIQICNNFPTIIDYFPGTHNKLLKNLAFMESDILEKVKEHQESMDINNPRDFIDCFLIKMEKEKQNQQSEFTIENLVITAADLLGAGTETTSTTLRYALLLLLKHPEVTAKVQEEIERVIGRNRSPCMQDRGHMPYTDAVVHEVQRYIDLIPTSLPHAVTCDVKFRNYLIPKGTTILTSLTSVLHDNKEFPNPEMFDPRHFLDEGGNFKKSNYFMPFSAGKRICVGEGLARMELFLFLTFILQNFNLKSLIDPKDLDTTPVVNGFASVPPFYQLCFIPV
CYP2C9 inh: blockers of cytochrome P450 2C9 activity – biochemical, luminescence, ADME assay, primary screen; 96,000 compounds, 20% hits; CYP2C9 Supersomes, luciferin-H conversion; inhibition, % at 5 µM;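 active = blocking of liver enzyme CYP2C9 beyond about 50% at 5 µM, limit read from the data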
MRP resist rev: reversal of MRP1-mediated doxorubicin resistance, primary screen, H69AR cells, doxorubicin co-treatment; 85,000 compounds, 0.04% hits; differential viability (reversal), % at 10 µM; H69AR cells + 2 uM doxorubicin, CellTiter-Glo, 72 h;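 active = viability drop by adding the cancer drug above about 55%, with treated viability meeting a 40% cutoff, limit read from the data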;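 note: viability without doxorubicin minus viability with 2 µM doxorubicin for each compound; larger differential means the compound sensitizes cells more to doxorubicin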
CYP2C19 activ: human CYP2C19 activators, primary screen, biochemical, luminescence; Cytochrome P450 2C19 (Homo sapiens), P33261; activation factor at 5 µM; recombinant CYP2C19, luciferin-H EGE luminescence; stronger effect = higher value; 0 = fully inhibited enzyme, 1 = untreated enzyme; 96,000 tested, under 10 active; AID 1025, 2008;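 active = activation factor of at least 2 at 5 µM in the primary screen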;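 note: 0 = wells with 2.5 mM tranylcypromine and 1 = vehicle-only wells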
MRP1 act: H69AR viability gain despite doxorubicin, primary screen, MRP-1 activator project, H69AR cells, CellTiter-Glo | viability rescue | AID 799, 2007 | viability increase, % at 10 µM | 140,000 compounds, 0.61% hits;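 active = viability gain under doxorubicin at or above a set limit, the compound median plus 3 SD, cut at about 4.7% in these data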;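 note: MRP-1 overexpressing cells given doxorubicin 25 µM after compound pretreatment; 18-22 h compound pretreatment then 72 h with doxorubicin before readout; 0% = doxorubicin-only wells and 100% = vehicle-treated cells without doxorubicin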
An asterisk follows results filed as active; . = not tested or not shown. An excerpt weighted towards active compounds, which were near 21% of everything screened.

SMILES	CYP2C9 act	CYP2C19 inh	CYP2C9 inh	MRP resist rev	CYP2C19 activ	MRP1 act
CC(C)c1ccccc1NC(=S)NC1CCN(Cc2ccccc2)CC1	.	.	.	.	.	-6
COC(=O)Cc1[nH]nc2c1C1(C(=O)N(Cc3ccccc3)c3ccccc31)C(C#N)=C(N)O2 (centres undefined)	0.4	64*	61*	-4	0.4	-3
O=C(COc1cc(Cl)c(Cl)cc1Cl)NC(=O)Nc1ccc2c(c1)OCCO2	.	.	.	.	.	2
CN(CC(=O)Nc1ccc2c(c1)OCCO2)S(=O)(=O)c1cccc2cccnc12	0.1	78*	94*	5	0.2	-1
O=C(NCc1ccco1)C1CCCN(S(=O)(=O)c2cccc3cccnc23)C1 (centres undefined)	4.1*	70*	-306	10	0.3	-3
COc1cccc(NC(=O)CN(c2ccc(C)cc2)S(=O)(=O)c2c(C)nn(C)c2C)c1	0.2	69*	76*	-17	0.3	-3
COc1ccccc1N1CCN(C(c2cccs2)C(C)NS(=O)(=O)c2ccccc2)CC1 (centres undefined)	0.1	72*	86*	1	0.3	0
O=C(CCCc1nc2ccccc2s1)Nc1nccs1	0.7	42	29	-7	0.6	0
CCOc1ccc(C2Oc3nc(SC)nnc3-c3ccccc3N2C(C)=O)cc1OC (centres undefined)	0.8	2	15	0	1	-1
CC(C)CC(=O)NC(=S)Nc1ccc(S(=O)(=O)Nc2nccs2)cc1	.	.	.	.	.	-1
Cc1ccccc1CSCC(=O)N1CCN(c2ccccc2)CC1	.	.	.	.	.	-1
CC(C)CC(NC=C1C(=O)OC(C)(C)OC1=O)C(=O)O (centres undefined)	.	.	.	5	.	-1
CC1CCCC(C)N1C(=O)c1cc(F)c(F)cc1Cl (centres undefined)	0.9	59*	8	-8	0.4	-1
CCN(Cc1ccncc1)S(=O)(=O)c1ccc(C(C)=O)cc1	0.1	91*	87*	-13	0.1	-1
Cc1ccc(C)c2[nH]c(=O)c(CCNC(=O)c3ccc4c(c3)OCO4)cc12	0.8	11	25	2	0.9	1
COc1cc(C2N(C)CCC3(OCCO3)C2(C)C)cc(OC)c1OC (centres undefined)	.	.	.	.	.	-1
Cc1ccc(NC(=O)CCn2cnc3ccccc3c2=O)cc1Cl	.	.	.	.	.	-1
COCCN1Cc2cccc(C(=O)Nc3ccc(S(=O)(=O)N4CCCCC4)cc3)c2C1=O	.	.	.	10	.	.
COc1ccccc1NC(=O)c1c(C)oc2c1CCCC2	.	.	.	0	.	1
Cc1cc(-n2c(C)cc(C(=O)COc3ccc4ccc(=O)oc4c3)c2C)no1	0.9	9	10	1	0.9	0
O=C1c2cccc3c(O)ccc(c23)C(=O)N1Cc1ccccc1	1.5	64*	-51	.	0.4	0
Clc1ccc(CN2CCCCCCC2)cc1Cl	1.1	85*	-6	.	0.2	0
Cn1c(CNC(=O)Nc2ccccc2Cl)nnc1SCc1ccccc1	0.7	64*	32	2	0.4	1
O=C(Cn1c(NCCCO)nc2ccccc21)c1cccs1	.	.	.	-8	.	.
CCCc1nc2ccccc2c(C(=O)OCC(=O)Nc2ccc(S(=O)(=O)N3CCOCC3)cc2)c1CC	0.2	8	76*	-18	0.9	-3
SMILES	CYP2C9 act	CYP2C19 inh	CYP2C9 inh	MRP resist rev	CYP2C19 activ	MRP1 act
CCn1nnnc1SCC(=O)c1ccc2c(c1)OCCO2	0.8	34	20	-3	0.7	-1
COc1cc2c(cc1NC(=O)C(C)NCc1ccccc1)oc1ccccc12 (centres undefined)	.	.	.	.	.	-1
CCOC(=O)Cc1csc(NS(=O)(=O)Cc2ccccc2)n1	0.2	1	77*	-7	1	-1
CC(C)NC(=O)c1ccccc1-c1nc(-c2ccccc2Cl)no1	0.2	17	79*	6	0.8	0
CCn1c2ccccc2c2cc(NC(=O)CSc3nnc(-c4cccc(F)c4)o3)ccc21	0.3	91*	70*	.	0.1	-3
CCOC(=O)c1cnc2nc(COc3ccccc3)[nH]n2c1=O	0.7	6	26	18	0.9	-1
Cc1ccc(CNC(=O)[C@H]2C[C@@H]2[C@H](NP(=O)(c2ccccc2)c2ccccc2)c2ccccc2)o1	.	.	.	.	.	-1
COc1ccc(N(CC(=O)NCc2ccccc2)S(=O)(=O)c2c(C)nn(C)c2C)cc1	0.7	85*	30	-1	0.2	0
COC(=O)/C=C1\OC(c2ccccc2)=CC1=O	.	.	.	.	.	1
COC(=O)c1ccc(COC(=O)c2ccc(CS(=O)(=O)c3ccc(C)cc3)cc2)cc1	0.6	0	43	-10	1	0
O=C(N/N=C/c1ccc[nH]1)c1ccc(Cl)cc1	.	.	.	.	.	-2
Cc1nc2ccc(S(=O)(=O)NCC(=O)N3CCc4ccccc4C3)cc2s1	0.6	66*	37	0	0.3	-3
CCOC(=O)c1cnc(-n2nc(C)cc2C)nc1NC	0.7	31	26	6	0.7	1
CC(=O)N1CCN(c2ccc(NCc3ccc(C)cc3)cc2)CC1	0.5	44	54*	9	0.6	-4
CCS(=O)(=O)N1CCC(C(=O)OCC(=O)c2ccc(Br)cc2)CC1	.	.	.	12	.	.
O=C(Nc1cccc(F)c1)c1ccc(Br)o1	.	.	.	.	.	-1
CC(=O)Nc1ccccc1NS(=O)(=O)c1ccc(Cl)cc1	0.6	91*	45	-3	0.1	-1
Cc1csc(SCC(=O)Nc2cc(S(=O)(=O)N3CCCC3)ccc2Cl)n1	0.5	31	54*	0	0.7	-2
Cc1cccc(N=C2NC(=O)/C(=C3/C(=O)N(C)c4ccccc43)S2)c1C	0.1	50*	93*	6	0.5	-5
CCOC(=O)C1=C(C)NC2=C(C(=O)CCC2)C1c1cccs1 (centres undefined)	0.4	74*	64*	3	0.3	0
c1ccc(CC2CCN(c3nnnn3-c3ccccc3)CC2)cc1	0.5	63*	54*	8	0.4	-1
CCn1c(SCC(=O)Nc2nonc2C)nnc1-c1ccco1	0.7	86*	32	8	0.1	1
Cc1cccc(N2CCN(C(=O)Cn3sc4nc(C)cc(C)c4c3=O)CC2C)c1 (centres undefined)	0.5	26	54*	0	0.7	-6
COc1cc(Br)c(C(C)NC(=O)c2cccc(Br)c2)cc1OC (centres undefined)	0.3	62*	66*	.	0.4	-3
Cc1ccc(-c2nc3ccccc3[nH]2)cc1NC(=O)/C=C/c1ccco1	0.2	47	79*	.	0.5	-4
Cn1c(=O)c2c(nc(SCC(=O)OCc3ccccc3)n2C)n(C)c1=O	0.2	26	80*	3	0.7	-1
CCn1cc(C(=O)N2CCc3ccccc32)c(=O)c2cc(S(=O)(=O)N3CCCCCC3)ccc21	0.3	29	67*	-1	0.7	-2
CCN(CC)S(=O)(=O)c1cccc(C(=O)Nc2cccc(C)c2)c1	0.7	44	32	-13	0.6	-1
